Laboratory results taken from PubChem BioAssay (NCATS).
“And” between values parts separate entries of the source, which are not always exact repeats. Equal entries are not always repeated. Results filed as inconclusive are left out. The source made the active and inactive calls. Unless noted, calls come from the whole dose curve; as a rule, active = well fitted curve in either direction with a large enough effect (not every such curve was filed as active); inconclusive = small, poorly fitted or top-dose-only effect, or another doubt; inactive = flat fitted curve, though single readings scatter.

Assays:
[1] = AP1 Signaling Pathway (AID 357);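 note: ME-180 reporter cells stimulated with EGF at its EC50 level; % is set by controls: 0 for no effect and ±100 for the full control effect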
Summary of the method: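 First, ME-180 AP-1-bla cells were cultured overnight at 37 °C in low-serum Opti-MEM. Next, titrated compounds with EC50 EGF were incubated 5 hours. Finally, CCF4 was added for 2.5 hours and the 460/530 nm ratio recorded.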

[2] = NFAT Signaling Pathway (AID 444); conditions: Jurkat NFAT-bla M1, carbachol, beta-lactamase ratio, 5 h; at 17.2 µM (top of the series);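 note: carbachol stimulus at about its EC50 of 1 µM final; % is set by controls: 0 for no effect and ±100 for the full control effect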
Summary of the method: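 Read-out: CCF4 FRET ratio (460 nm/530 nm) after 1 h RT dye loading, used for %activity and AC50 from titration series. Cells: Jurkat NFAT-β-lactamase/M1 line, treated with compound plus 1 uM carbachol for 5 h, 37 °C.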

[3] = Stat Signaling Pathway (AID 446);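 note: ME-180 cervical cancer cells given 40 pM IL-6 alongside compound; SIE-controlled beta-lactamase reporter measured as 460/530 nm FRET emission ratio; % is set by controls: 0 for no effect and ±100 for the full control effect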
Summary of the method: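 Normalization used AC90 stimulation (300 pM IL-6) and AC90 inhibition (125 nM pan-JAK inhibitor at 40 pM IL-6). The underlying signal is SIE-driven beta-lactamase in ME-180 cells after 5 h IL-6 exposure with compound.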

[4] = biological target: Glucocorticoid receptor (Homo sapiens) (UniProt P04150); assay: GR-GFP Redistribution (AID 450;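 active = compounds whose dose series gives a full or clear partial fitted curve of increased nuclear translocation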; note: potency is the fitted concentration of half-maximal effect); conditions: U2OS GR-GFP nuclear translocation, laser cytometry, 2 h
Chain of Glucocorticoid receptor (Homo sapiens) (P04150 whole entry, looked up, the tested form may be a part): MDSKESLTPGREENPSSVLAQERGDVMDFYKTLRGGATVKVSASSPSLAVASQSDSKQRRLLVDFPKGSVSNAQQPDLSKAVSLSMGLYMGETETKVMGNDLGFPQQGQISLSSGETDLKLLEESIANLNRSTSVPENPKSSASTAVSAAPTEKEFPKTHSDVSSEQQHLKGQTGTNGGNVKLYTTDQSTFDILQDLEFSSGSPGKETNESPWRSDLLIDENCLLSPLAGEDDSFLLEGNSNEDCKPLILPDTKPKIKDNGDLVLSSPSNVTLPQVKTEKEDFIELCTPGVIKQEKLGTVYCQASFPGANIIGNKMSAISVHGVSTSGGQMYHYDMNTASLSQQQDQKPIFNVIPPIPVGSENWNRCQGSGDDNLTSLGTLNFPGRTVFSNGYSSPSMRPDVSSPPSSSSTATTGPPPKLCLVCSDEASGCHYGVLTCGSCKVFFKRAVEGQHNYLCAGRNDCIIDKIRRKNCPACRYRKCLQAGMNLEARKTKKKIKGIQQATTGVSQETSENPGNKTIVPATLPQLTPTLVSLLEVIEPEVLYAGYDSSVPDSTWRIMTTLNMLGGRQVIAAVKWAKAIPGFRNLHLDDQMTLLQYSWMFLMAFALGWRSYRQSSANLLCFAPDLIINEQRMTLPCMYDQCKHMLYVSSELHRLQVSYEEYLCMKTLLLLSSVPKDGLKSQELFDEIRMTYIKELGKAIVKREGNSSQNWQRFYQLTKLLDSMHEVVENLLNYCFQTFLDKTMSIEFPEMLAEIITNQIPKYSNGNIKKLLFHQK

[5] = biological target: Glucocorticoid receptor (Homo sapiens) (UniProt P04150); assay: GR-EFC Redistribution (AID 451; calls by dose curve; note: potency is the fitted concentration of half-maximal effect); conditions: CHO-K1 GR-EFC translocation, beta-gal luminescence, 2 h
Summary of the method: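 Translocation of GR-ED fusion to nuclear EA restores b-gal, read by luminescence after 1 h room-temperature detection. Engineered CHO-K1 biosensor cells, 1,000/well, exposed 2 h at 37 C to titrations up to 46 uM final.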

[6] = biological target: Mitogen-activated protein kinase 10 (Mus musculus) (UniProt Q61831); assay: JNK3 AlphaScreen Assay (AID 530);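 note: kinase came from lysate of stimulated human HepG2 cells; signal reports phosphorylation of biotinylated GST-cJun 1-79 at Ser73 with 10 µM ATP; % is set by controls: 0 for no effect and ±100 for the full control effect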
Summary of the method: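 Kinase buffer: 20 mM Tris-HCl pH 7.6, 10 mM MgCl2, 1 mM DTT, 0.1 mM Na3VO4, 0.01% Tween-20; ATP 10 uM. Substrate biotin-GST-cJun(1-79), enzyme from activated HepG2 lysates. Detection by Ser73 phospho-antibody AlphaScreen.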

[7] = biological target: 3',5'-cyclic-AMP phosphodiesterase 4B (Homo sapiens) (UniProt Q07343); assay: qHTS Assay for Inhibitors of PDE-IV (AID 607; active = well fitted activation curve with a large enough effect in the main read-out, with a control signal flat, not every such curve was filed as active; note: % of control where 0% means no effect)
Chain of 3',5'-cyclic-AMP phosphodiesterase 4B (Homo sapiens) (Q07343 whole entry, looked up): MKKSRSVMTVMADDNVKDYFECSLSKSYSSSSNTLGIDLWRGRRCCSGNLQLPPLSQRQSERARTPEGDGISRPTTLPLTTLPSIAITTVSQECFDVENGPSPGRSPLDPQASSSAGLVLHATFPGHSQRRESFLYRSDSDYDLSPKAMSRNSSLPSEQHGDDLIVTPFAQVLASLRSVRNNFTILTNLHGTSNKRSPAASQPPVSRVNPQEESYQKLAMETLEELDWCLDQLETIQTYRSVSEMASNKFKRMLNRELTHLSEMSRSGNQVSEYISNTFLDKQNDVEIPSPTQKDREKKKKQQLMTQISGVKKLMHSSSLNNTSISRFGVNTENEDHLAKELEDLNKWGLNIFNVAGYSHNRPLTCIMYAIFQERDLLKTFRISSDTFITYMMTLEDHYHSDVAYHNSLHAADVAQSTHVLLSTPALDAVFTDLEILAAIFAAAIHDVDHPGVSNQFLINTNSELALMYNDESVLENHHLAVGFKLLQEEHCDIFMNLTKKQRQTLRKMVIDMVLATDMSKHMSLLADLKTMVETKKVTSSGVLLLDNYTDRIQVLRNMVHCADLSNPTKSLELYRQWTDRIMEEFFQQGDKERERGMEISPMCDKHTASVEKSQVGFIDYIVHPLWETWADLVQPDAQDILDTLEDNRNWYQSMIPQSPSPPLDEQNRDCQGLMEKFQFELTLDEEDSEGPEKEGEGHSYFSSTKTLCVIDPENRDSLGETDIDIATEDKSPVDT
Summary of the method: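 HEK293 ACTOne cells with CNG channel (1000/well), endogenous PDE4; membrane potential dye, compounds up to 22.9 uM final. Fluorescence Ex 535/Em 590; RO 20-1724 (100 uM final) as reference.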

[8] = qHTS Assay for Lipid Storage Modulators (AID 1519; calls by dose curve); conditions: Drosophila S3 cells, BODIPY lipid droplet/cell ratio, laser cytometry, cells loaded with oleic acid; for activity change, negative = inhibition: at 25.7 µM (top of the series)
Summary of the method: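 Cells seeded at 5,000 per well were treated with compounds over a concentration series and loaded with oleic acid (400 uM, as added). Lipid droplet fluorescence (488 nm excitation, 500-530 nm channel) was read by laser-scanning cytometry and normalized to 20 uM Triacsin C.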

[9] = biological target: Ubiquitin carboxyl-terminal hydrolase 1 (Homo sapiens) (UniProt O94782); assay: Inhibitors of USP1/UAF1: Pilot qHTS (AID 504865; active = well fitted inhibition curve with a large enough effect; note: nearly all actives have a fitted effect of over 35% in size; note: potency is the fitted concentration of half-maximal effect)
Chain of Ubiquitin carboxyl-terminal hydrolase 1 (Homo sapiens) (O94782 whole entry, looked up): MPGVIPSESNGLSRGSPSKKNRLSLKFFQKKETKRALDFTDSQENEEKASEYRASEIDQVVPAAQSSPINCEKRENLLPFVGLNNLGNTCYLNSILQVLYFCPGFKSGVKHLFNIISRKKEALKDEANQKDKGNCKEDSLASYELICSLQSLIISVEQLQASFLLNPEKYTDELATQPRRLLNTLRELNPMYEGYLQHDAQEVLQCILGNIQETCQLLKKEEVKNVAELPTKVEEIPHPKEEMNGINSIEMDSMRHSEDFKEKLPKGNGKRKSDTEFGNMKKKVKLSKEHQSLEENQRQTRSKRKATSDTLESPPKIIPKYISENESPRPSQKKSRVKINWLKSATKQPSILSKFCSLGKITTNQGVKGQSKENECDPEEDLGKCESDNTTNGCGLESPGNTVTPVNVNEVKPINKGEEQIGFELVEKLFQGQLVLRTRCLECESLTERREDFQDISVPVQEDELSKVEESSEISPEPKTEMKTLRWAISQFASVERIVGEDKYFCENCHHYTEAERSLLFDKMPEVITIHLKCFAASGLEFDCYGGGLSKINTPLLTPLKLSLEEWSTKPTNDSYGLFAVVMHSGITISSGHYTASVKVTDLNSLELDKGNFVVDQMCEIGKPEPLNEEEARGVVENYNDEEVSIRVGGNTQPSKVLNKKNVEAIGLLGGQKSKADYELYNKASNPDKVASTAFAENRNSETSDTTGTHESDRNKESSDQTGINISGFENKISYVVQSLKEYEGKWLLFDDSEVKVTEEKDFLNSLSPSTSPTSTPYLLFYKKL
Summary of the method: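 1nM USP1/UAF1 + cpd, 15 min RT; start w/ Ub-Rho 150nM final; kinetic FL 480/540 nm, 6 reads q60 s. Buffer 50mM HEPES pH 7.8, 0.5mM EDTA, 1mM TCEP, 0.01% Tween-20, 0.1 mg/ml BSA.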

[10] = biological target: Cytochrome P450 1A2 (Homo sapiens) (UniProt P05177); assay: p450-cyp1a2 (AID 410; calls by dose curve; note: potency is the fitted concentration of half-maximal effect;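 for activity change, negative = inhibition: -100% = full effect of reference inhibitor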)
Chain of Cytochrome P450 1A2 (Homo sapiens) (P05177 whole entry, looked up): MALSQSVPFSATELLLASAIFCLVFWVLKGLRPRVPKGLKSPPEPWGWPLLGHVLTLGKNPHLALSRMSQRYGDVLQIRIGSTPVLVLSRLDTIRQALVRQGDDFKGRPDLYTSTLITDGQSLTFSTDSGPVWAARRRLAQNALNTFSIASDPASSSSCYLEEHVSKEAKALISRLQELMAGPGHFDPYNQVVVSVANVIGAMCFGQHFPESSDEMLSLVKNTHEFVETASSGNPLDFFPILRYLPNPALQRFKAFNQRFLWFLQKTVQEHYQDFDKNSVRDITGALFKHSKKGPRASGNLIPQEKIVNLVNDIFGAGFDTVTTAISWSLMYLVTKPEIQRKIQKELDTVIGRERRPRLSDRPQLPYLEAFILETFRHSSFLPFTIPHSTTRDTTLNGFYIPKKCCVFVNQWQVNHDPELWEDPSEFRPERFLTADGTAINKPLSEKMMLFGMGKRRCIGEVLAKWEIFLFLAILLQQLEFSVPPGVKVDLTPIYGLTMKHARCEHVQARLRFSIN
Summary of the method: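 20nM CYP1A2, 100uM Luciferin-ME (=Km), 100mM KPO4; cpd 10 min RT; +NADPH regen, 60 min RT; stop/detect 20 min; luminescence. Normalized to furafylline 57 uM = full inhibition.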

[11] = measured here: cell count channel max response
[12] = measured here: lipid channel max response

C[C@H]1CC[C@@H]2[C@@H](C)C(=O)O[C@H]3O[C@@]4(C)CC[C@H]1[C@@]32OO4
-15%: max response [8, 12]
inactive: outcome [1] | activity change, negative = inhibition [2] -0.23% | outcome [3] | Potency [4] > 20.6 µM | Potency [5] > 20.6 µM | outcome [6] | Potency [7] | activity change, negative = inhibition [8] -3.8% | Potency [9]
-10.2%: max response [8, 11]

COc1cc2c(c(OC)c1OC)-c1ccc(O)c(=O)cc1[C@H](N)CC2
-6.02%: max response [8, 11]
inactive: outcome [1] | Potency [10] | Potency [4] > 20.6 µM | Potency [5] > 20.6 µM | outcome [6] | Potency [7] | activity change, negative = inhibition [8] 1.48% | Potency [9]
-4.27%: max response [8, 12]

COc1cc2c3cc1Oc1cc(ccc1O)C[C@@H]1c4c(cc(OC)c(O)c4Oc4cccc(c4)C[C@H]3N(C)CC2)CC[N+]1(C)C
15.7%: max response [8, 11]
13.7%: max response [8, 12]
inactive: outcome [1] | Potency [10] | outcome [3] | Potency [4] > 20.6 µM | Potency [5] > 20.6 µM | outcome [6] | activity change, negative = inhibition [8] 0.776% | Potency [9]

CN1CC[C@]2(C)c3cc(O)ccc3N(C)[C@@H]12
-17.5%: max response [8, 12]
-15.4%: max response [8, 11]
inactive: outcome [1] | outcome [3] | Potency [4] > 46 µM and > 20.6 µM | Potency [5] > 46 µM and > 20.6 µM | outcome [6] | activity change, negative = inhibition [8] -1.57%
active: Potency [10] 15.8 µM and 31.6 µM | Potency [9] 2.82 µM

CN1[C@H]2CC(=O)C[C@@H]1[C@@H](O)C2
-20.9%: max response [8, 11]
-23.7%: max response [8, 12]
inactive: outcome [1] | Potency [10] | outcome [3] | Potency [4] > 20.6 µM | Potency [5] > 20.6 µM | outcome [6] | Potency [7] | activity change, negative = inhibition [8] -5.66% | Potency [9]

CCN1C[C@@]2(COC)[C@H]3[C@@H](OC)[C@H]4C1[C@@]3([C@H](OC)C[C@@H]2O)[C@H]1C[C@@]2(O)[C@@H](OC(=O)c3ccccc3)[C@@H]1[C@@]4(OC(C)=O)[C@H](O)[C@@H]2OC
-0.297%: max response [8, 11]
inactive: outcome [1] | Potency [10] | activity change, negative = inhibition [2] -22.7% | outcome [3] | outcome [6] | Potency [7] | activity change, negative = inhibition [8] -1.64% | Potency [9]
-0.649%: max response [8, 12]

COc1ccc(OC)c([C@H](O)[C@H](C)N)c1
6.97%: max response [8, 12]
inactive: outcome [1] | Potency [10] | outcome [3] | Potency [4] > 46 µM and > 20.6 µM | Potency [5] > 46 µM and > 20.6 µM | outcome [6] | Potency [7] | activity change, negative = inhibition [8] 1.13% | Potency [9]
7.1%: max response [8, 11]

CN(C)[C@@H]1C(=O)C(C(N)=O)=C(O)[C@]2(O)C(=O)C3=C(O)c4c(O)cccc4[C@@](C)(O)[C@H]3[C@H](O)[C@@H]12
inactive: outcome [1] | Potency [10] | activity change, negative = inhibition [2] -3.39% | outcome [3] | outcome [6] | Potency [7] | activity change, negative = inhibition [8] -0.12%
-10.8%: max response [8, 12]
-12.1%: max response [8, 11]
active: Potency [9] 31.6 µM
